This is a sample that favours compounds with a hit; in the whole collection about 2.8% have one here.
PAX8 inh HTS: PAX8 transcriptional activity inhibition | AID 652154 | 360,000 compounds, 1.2% hits | RMG-I TPO-luciferase reporter, SteadyGlo, 24 h | inhibition, % at 12.6 µM;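 active = mean replicate inhibition at least 60% with every replicate also reaching 60%; inconclusive = only one of the two criteria is met; inactive = mean below 60% and not all replicates reaching 60%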;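 note: luciferase light reporting Pax8 driven TPO promoter activity; plate controls were median of neutral control wells for no effect and mitoxantrone controls for full effect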
TWEAK-Fn14 inh: inhibitors of TWEAK-Fn14 interaction signaling. TWEAK-stimulated Fn14 reporter cells, luciferase luminescence, 8 h. inhibition, % at 10 µM. 360,000 compounds, 2% hits. AID 1159606; in the data active = inhibition above about 50%
LGR2 inh: Drosophila LGR2 receptor signaling inhibition; 380,000 compounds, 0.35% hits; inhibition, % at 9.99 µM; HEK293 LGR2, CRE-luciferase, bursicon-stimulated, 4 h;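 active = drop in luminescence signal, shown as inhibition above about 50% in the replicate tests, limit read from the data, passing the limit was not always enough; inconclusive = probably only some replicates passing the limit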;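 note: agonist challenge used bursicon conditioned medium at about half maximal strength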
EWS-Fli inh: EWS/Fli transcriptional activity inhibition; A673 NR0B1-luciferase reporter, viability-normalised; inhibition, % at 12.6 µM; 350,000 compounds, 0.67% hits; AID 651661;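 active = mean inhibition of at least 50% after viability correction, with every replicate also passing that limit; inconclusive = mean reaches 50% but only one of two replicates passes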;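 note: firefly luciferase signal divided by Alamar Blue viability fluorescence both relative to DMSO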
TROY NFkB inh: TROY signaling inhibition. Q293 LMP1-TROYcd NF-kB luciferase reporter, 4 h. inhibition, % at 10 µM. 360,000 compounds, 0.98% hits. AID 1347056;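 active = compounds whose plate-normalised and pattern-corrected inhibition of the luciferase reporter signal at the single screening dose is 50% or more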
* marks the source's active call; other numbers are inactive results; ? = inconclusive; . = not tested or not shown; ! = not confirmed by another sample.

SMILES | PAX8 inh HTS | TWEAK-Fn14 inh | LGR2 inh | EWS-Fli inh | TROY NFkB inh
Cc1cc(/C=C2/NC(=O)N(c3ccccc3)C2=O)c(C)n1C(C)C | -75.7 | 60.2* | -24.4 | -60.1 | 47.8
CCCc1nc(SCC(=O)Nc2ccccc2)c2c(=O)n(C)c(=O)n(C)c2n1 | -1.8 | -13.2 | 20.0 | -9.8 | 9.0
O=C1C=CC(=O)C(CNc2ccc(C(=O)OCc3ccccc3)cc2)=C1 | 0.6 | 106.8* | 8.9 | 58.9* | 40.5
Cc1noc(C)c1S(=O)(=O)Nc1ccc2c(c1)C(=O)N([C@@H](C)CO)C[C@H](C)[C@H](CN(C)S(C)(=O)=O)O2 | . | . | -34.8 | -13.6 | .
Cc1cc2ncc(-c3cccs3)nc2cc1C | -22.9 | 71.3* | 71.2* | 29.0 | 12.4
CCCC(=O)N1CCC2(CC1)CN(C(=O)Nc1ccc(F)cc1)[C@H](CO)c1c2c2ccc(OC)cc2n1C | . | . | -8.8 | -3.3 | .
O=C(C1CC1)N1C[C@@H]2[C@H](c3ccccc31)[C@H](CO)N2C(=O)Nc1cccc(F)c1 | -1.7 | . | -16.2 | -2.5 | .
Cc1[nH]c(-c2ccc(F)cc2)cc1C(=O)N1CCN(c2ccc(Cl)cc2)CC1 | -0.1 | 89.5* | -1.6 | 0.3 | 14.6
C/C(=C/CCC(C)[C@H]1CC[C@@]2(C)C3=C(CC[C@]12C)[C@@]1(C)CCC(=O)C(C)(C)[C@@H]1CC3)C(=O)O (stereo not given in full) | 7.3 | 10.4 | . | 2.2 | 53.5*
COc1ccc(NC(=O)Nc2ccc3c(c2)C(=O)N([C@@H](C)CO)C[C@H](C)[C@@H](CN(C)Cc2ccc(C(=O)O)cc2)OCCCC[C@@H](C)O3)cc1 | -1.2 | . | 4.0 | -13.1 | .
C[C@@H]1CN([C@@H](C)CO)C(=O)c2cc(NC(=O)CCCN(C)C)ccc2O[C@H]1CN(C)Cc1ccc(Oc2ccccc2)cc1 | 2.8 | . | -6.4 | . | .
O=C(CSc1nnc2scc(-c3ccccc3)n12)Nc1nsc(-c2ccc(Cl)cc2)n1 | . | 53.9* | . | . | 28.0
COc1ccccc1CN1[C@H](CO)[C@@H]2c3ccccc3N(C(=O)C3CCC3)C[C@@H]21 | 20.5 | . | 7.4 | 10.3 | .
CN(c1ccccc1)S(=O)(=O)c1ccc(NC(=O)c2nc(S(C)(=O)=O)ncc2Cl)cc1 | 132.8* | 93.2* | 9.8 | 57.6* | 71.0*
O=C1CN(C(=O)Cn2ncc(Cl)c(Cl)c2=O)c2ccccc2N1 | 95.3* | 94.3* | 105.1* | 21.5 | 70.2*
O=C(C[C@H]1CC[C@H]2[C@@H](COC[C@H](O)CN2C(=O)Nc2ccc(C(F)(F)F)cc2)O1)NC1Cc2ccccc2C1 | 73.6* | . | 0.6 | 9.7 | .
O=C(CN1C(=O)c2ccccc2C1=O)NNC1=NS(=O)(=O)c2ccccc21 | -5.0 | -9.7 | 2.3 | -2.0 | -11.1
O=c1c(Cl)c(N2CCCCC2)cnn1-c1nc2ccccc2[nH]1 | . | 103.9* | . | . | 81.8*
CCOC(=O)N/N=C/c1c(C)nn(-c2ccccc2Cl)c1Cl | -156.3 | -25.4 | -39.0 | . | -107.8
CCCC(=O)Nc1ccc2c(c1)C(=O)N(C)C[C@@H](OC)[C@@H](C)CN(Cc1cncnc1)[C@H](C)CO2 | 18.1 | . | -1.4 | 1.2 | .
C[C@H](CO)N1C[C@H](C)[C@H](CN(C)S(=O)(=O)c2ccc(F)cc2)Oc2ccc(NC(=O)C3CCCCC3)cc2C1=O | . | . | 1.4 | 40.6 | .
Cc1cc(/C=C2/NC(=O)N(Cc3ccccc3F)C2=O)c(C)n1C(C)C | -11.7 | 31.9 | 10.0 | -22.4 | 16.4
O=C(N[C@H]1CC[C@@H](CCNC(=O)C2CCCCC2)O[C@@H]1CO)c1ccccn1 | -1.5 | . | 22.6 | 14.9 | .
C1CCC(C(CC2CCCCN2)C2CCCCC2)CC1 (stereo not given) | -3.8 | -12.1 | 57.9*! | ? | -4.1
COc1ccc(OC)c(NC(=O)C(=O)NCCC2=CCCCC2)c1 | -17.7 | 77.8* | -6.8 | . | -30.7
Cc1ccccc1-c1nc2cc(N)ccc2o1 | . | 9.4 | -71.6 | -26.8 | -27.6
COC(=O)C1=C(C)N(c2cc(C)cc(C)c2)/C(=C/c2ccc(O)cc2)C1=O | 17.0 | 57.9* | 28.8 | 6.3 | 12.7
CCOC(=O)C(=Cc1c[nH]c2ccc(S(=O)(=O)N(C)C)cc12)C(=O)OCC | 9.2 | 66.0* | 30.2 | -1.0 | 8.4
COc1ccc(S(=O)(=O)N(C)C[C@H]2Oc3c(NS(=O)(=O)c4cn(C)cn4)cccc3C(=O)N([C@@H](C)CO)C[C@@H]2C)cc1 | -7.2 | . | -0.7 | -3.2 | .
